One may read the viability as a read-out of living cells in per cent, often relative to untreated cells.

This note sets out measurements from PubChem BioAssay AID602 (SRMLSC, 2007).

The nature of the assay: reversal of MRP1-mediated doxorubicin resistance, primary screen, H69AR cells, doxorubicin co-treatment (AID 602).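 For differential viability (reversal): larger differential means the compound sensitizes cells more to doxorubicin.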 As to conditions: CellTiter-Glo, 72 h, at 10 µM; for differential viability (reversal): stronger effect = higher value. On the technique in general: ATP-based viability assays read luminescence as a measure of living cells.
[1] abbreviates: H69AR cells + 2 uM doxorubicin, measured here: viability with 2 uM doxorubicin, stronger effect = lower value.
Where [2] appears, read: H69AR cells, measured here: cytotoxicity without doxorubicin.

Molecules are shown by their SMILES. Hit rate of the full screen: of about 85,000 compounds, about 35 (0.04%) were called active. The sample holds actives, similar compounds and a random draw of the others, so the mix is not that of the screen.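 Rule for the calls: active = viability drop by adding the cancer drug above about 55%, with treated viability meeting a 40% cutoff (limit read from the data); inactive = the rest, inconclusive results apart.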

As for `COc1cccc(OCc2cc(/C=N/NC(=O)c3nc(Cl)c(Cl)c(N)c3Cl)ccc2OC)c1`, for the setting “H69AR cells + 2 uM doxorubicin”, the differential viability (reversal) is -32.4% (inactive). For the same compound, the viability under setting [1] turned out to be 52.1% and the viability under setting [2] was 19.7%.
The matching figures for `CCCNC(=O)c1ccccc1NC(=O)CSCc1ccc(OC)cc1`: 16.1% (inactive), 67.8% and 83.9%.
The matching figures for `Cc1ccc(S(=O)(=O)N2CCN(S(=O)(=O)N3CCOCC3)CC2)cc1`: 3.28% (inactive), 89.8% and 93.1%.
The matching figures for `Cc1ccc(-n2c(SCC(=O)NCc3ccc4c(c3)OCO4)nnc2-c2cccnc2)c(C)c1`: -22.4% (inactive), 57.5% and 35.1%.
In the case of `Cn1ccs/c1=N\S(=O)(=O)c1ccc(C(C)(C)C)cc1`, the differential viability (reversal) (H69AR cells + 2 uM doxorubicin) was 11.8% (inactive). For the same compound, the viability is, setting by setting: under setting [1], 77.6%; under setting [2], 89.4%.
Consider `COc1ccc(-c2cc(C(F)(F)F)nc(NCc3cccnc3)n2)cc1`, for which the differential viability (reversal) (H69AR cells + 2 uM doxorubicin) is 1.23% (inactive). For the same compound, the viability under setting [1] amounted to 91.7% and the viability under setting [2] was determined as 92.9%.
The corresponding values for `CC(=O)c1ccc2c(c1)c1ccccc1n2CC(C)C` are -0.04% (inactive), 73.3% and 73.2%.
In the case of `CC(=O)NC1(c2cccc(F)c2)CCN(CC(=O)NC(C)C)CC1`, for the setting “H69AR cells + 2 uM doxorubicin”, the differential viability (reversal) is -7.86% (inactive). Moreover, the viability stood at 90.6% under setting [1] and 82.8% under setting [2].
For the compound `COC(=O)CCSc1cc([N+](=O)[O-])cc2c1c(C1OCCS1)nn2-c1ccccc1` (stereo not drawn), the differential viability (reversal) (H69AR cells + 2 uM doxorubicin) was -2.64% (inactive). Moreover, the viability came out at 101% under setting [1] and 98.2% under setting [2].
With `CCNCCC(=O)N1c2ccccc2Sc2ccc(NC(=O)OCC)cc21`, the differential viability (reversal) (H69AR cells + 2 uM doxorubicin) is 8.86% (inactive). Moreover, the viability under setting [1] is 69.7% and the viability under setting [2] was found to be 78.6%.
The corresponding values for `CCOc1ccc(N=Cc2c(O)n(-c3cccc(C)n3)c(=O)c3ccccc23)cc1` are 10.8% (inactive), 80.7% and 91.4%.
As for `O=C(c1ccc(Cl)c(Cl)c1)N1CCCC1`, for the setting “H69AR cells + 2 uM doxorubicin”, the differential viability (reversal) was -4.92% (inactive). For the same compound, the viability is, setting by setting: under setting [1], 100%; under setting [2], 95.3%.
For the compound `Cc1ccc(S(=O)(=O)Oc2ccc(/C=N/NC(=O)c3c(Cl)cnn3C)cc2)cc1`, the differential viability (reversal) (H69AR cells + 2 uM doxorubicin) is -3.21% (inactive). Besides, the viability runs as follows: under setting [1], 82.4%; under setting [2], 79.2%.
The matching figures for `CCN1C(=O)/C(=C2/Sc3ccc(OC)cc3N2C)SC1=Nc1ccc(C)cc1`: -4.5% (inactive), 70.6% and 66.1%.
The matching figures for `CCCc1nc2sc3c(c2c(=O)n1NC(=O)CCCl)CCCC3`: 11.4% (inactive), 24.6% and 36%.
The matching figures for `CCN(CC)CCNC(=O)CCCCCn1c(=O)[nH]c2cc(C(=O)OC)ccc2c1=O`: 10.3% (inactive), 91.6% and 102%.
Take `CC(C)C(=O)NC(NC(=S)NC1CCS(=O)(=O)C1)C(Cl)(Cl)Cl` (stereo not drawn): under “H69AR cells + 2 uM doxorubicin”, the differential viability (reversal) is 6.22% (inactive). Moreover, the viability by setting is: under setting [1], 95.7%; under setting [2], 102%.
Consider `CC(C)CCOc1ccc(C(=O)C[N+]2(C)CCOCC2)cc1`, for which the differential viability (reversal) (H69AR cells + 2 uM doxorubicin) is 16.9% (inactive). Also, the viability came out at 86% under setting [1] and 103% under setting [2].
`CC(=O)c1cccc(NC(=O)N2CCCC2C(=O)NCCc2ccccc2)c1` (stereo not drawn): the differential viability (reversal) (H69AR cells + 2 uM doxorubicin) was 1.66% (inactive). In addition, the viability was found to be 89.9% under setting [1] and 91.5% under setting [2].
For `O=C(NCc1ccco1)c1ccc(Cn2c(=O)c3sccc3n(Cc3ccc(F)cc3)c2=O)cc1`, the differential viability (reversal) (H69AR cells + 2 uM doxorubicin) was 11.8% (inactive). Further, the viability by setting is: under setting [1], 70.9%; under setting [2], 82.7%.
As to `COc1ccc(C2C(C#N)=C(/N=C/N3CCOCC3)OC3=C2C(=O)CC(C)(C)C3)cc1OC` (stereo not drawn), the differential viability (reversal) (H69AR cells + 2 uM doxorubicin) is 12.9% (inactive). In addition, the viability reads like this: under setting [1], 83.8%; under setting [2], 96.7%.
